Experimental data reported in ChEMBL document CHEMBL1157539, “Thousands of chemical starting points for antimalarial lead identification” (Nature, 2010).

What follows are compounds tested on Plasmodium falciparum (assay: GSK_TCMDC: Inhibition of Plasmodium falciparum 3D7 in whole red blood cells, using parasite LDH activity as an index of growth. Test compounds present at 2uM).
Assay type: functional

Structure (SMILES)	Inhibition [%]
CCCCNC(=O)c1[nH]c2c(NC(=O)COc3ccccc3)cccc2c1-c1cccc(NC(=O)C(N)CO)c1 (stereo not given)	87
CNC(=O)c1c(NC(=O)c2cccs2)sc2c1CCCC2	94
COc1ccc(CN2CCCN(Cc3cccc(NC(=O)c4ccc(Cl)c(Cl)c4)c3)CC2)cc1.O=C(O)C(F)(F)F	86
COc1ccc2ncc(F)c(NC(=O)C3CCC(NCc4cc5c(F)cccc5[nH]4)CC3)c2n1.Cl (stereo not given)	91
CC1CN(c2cnn(Cc3ccc(NC(=O)Nc4cccc(C(F)(F)F)c4)cc3)c(=O)c2Cl)CC(C)N1.O=C(O)C(F)(F)F (stereo not given)	86
Cc1cc(NC(=O)c2coc3cc(F)c(N4CC(C)N(C)C(C)C4)cc23)cnc1-c1ccc(C#N)cc1.Cl (stereo not given)	99
CCC(C)CN1CCN(c2ccc(NC(=O)c3cccs3)cc2)CC1C.O=C(O)C(F)(F)F (stereo not given)	94
CCC1CN2CCc3c([nH]c4ccc(OC)cc34)C2CC1CC1NCCc2cc(OC)c(OC)cc21.Cl (stereo not given)	100
Cl.O=S(=O)(Nc1cc2c(cc1OCc1ccccc1)CCN(C1CCC1)CC2)c1ccc(-c2ccc(Cl)cc2)cc1	92
COc1ccccc1CCNc1nc(C)cc(N[C@@H](Cc2ccccc2)C(=O)Nc2ccccc2)n1.O=C(O)C(F)(F)F	100
Cc1[nH]c(C)c(-c2ccc(-c3cccc(Cl)c3)nc2)c(=O)c1Br	96
CCCCCCNC(=O)C(N)CCCC(N)C(=O)NCCCCCC.Cc1ccc(S(=O)(=O)O)cc1 (stereo not given)	99
CCN(CC)CCN(CCN(CC)CC)c1ccc2c(c1)Sc1c(Cl)ccc(Cl)c1S2.Cl	98
Clc1cc(Nc2ccnc3ccc(Br)cc23)ccc1Oc1ccc2ccccc2c1Cl	100
COc1cc(NC(=O)/C=C/c2ccccc2OC(F)(F)F)cc(OCCN2CCC(O)(c3ccccc3)CC2)c1.O=C(O)C(=O)O	100
CN(C(=O)C(C)(C)Oc1ccc(Cl)cc1)C1CCN(CCCCCNC(=O)/C=C/c2ccc(Cl)c(Cl)c2)CC1	96
COc1ccc(C(=O)Nc2ccc(Cl)cc2C(=O)Nc2ccncc2)cc1	91
COc1cc(Nc2nc(N)c3cc(OC)c(OC)cc3n2)cc(OC)c1.Cl	100
CCN(CC)CCNc1ccnc2ccc3ccccc3c12	100
CN(C)CCOc1ccc(-c2cc(-c3ccncc3)c(-c3ccc(Cl)c(O)c3)o2)cc1.Cl	99

Structure (SMILES)	Inhibition [%]
CC(C)OC(=O)c1ccccc1S(N)(=O)=O	97
Cc1ccc(O)cc1Nc1ccnc2cc(-c3ccncc3)ccc12.Cl	100
CCCCNCc1ccc(-c2nc(CN(CCCn3ccnc3)C(=O)C3COc4ccccc4O3)cs2)cc1.O=C(O)C(F)(F)F (stereo not given)	93
COc1cc2nc(N3CCC(CNC(=O)c4ccc(-c5ccc(-c6noc(C)n6)cc5)cc4)CC3)nc(N)c2cc1OC	98
C=Cc1c(C2CCN(CCCCNC(=O)c3ccc(-c4ccc(C#N)cc4)cc3)CC2)ccc2c1CCCC2	94
CC(C)(C)OC(=O)NCC(=O)N(Cc1ccccc1)Cc1ccccc1	97
COc1ccc(CNCc2ccc(-c3ccc(-c4nc5cc(F)ccc5[nH]4)cc3)cc2)cc1.O=C(O)C(F)(F)F	99
CCCCCCCN1CC[C@@H](CCCc2ccnc3ccc(OCCN4CCOCC4)cc23)[C@@H](CC)C1.O=C(O)C(=O)O	89
CCC1CN(CCCn2c3ccccc3c3ccccc32)C(CC)CN1.Cl (stereo not given)	89
O=C(CCc1c[nH]cn1)Nc1cccc(-c2cccc(-c3nc4cc(C(F)(F)F)ccc4[nH]3)c2)c1	100
COc1ccc2ncc(F)c(CCN3CC[C@H](NC(=O)c4ccc5c(n4)NC(=O)CS5)[C@H](O)C3)c2n1.Cl	88
O=C(COc1ccc(C(=O)c2ccccc2)cc1)Nc1nccs1	94
Oc1cccc(-c2nc(-c3ccccc3)c(-c3ccc4oc5ccc(-c6[nH]c(-c7cccc(O)c7)nc6-c6ccccc6)cc5c4c3)[nH]2)c1	91
CCN(CC)C(=O)C(=O)c1c[nH]c2ccc(Cl)cc12	96
CC(=O)CC(=O)N1CCN(c2ccccc2)CC1	85
Cl.Fc1cc(CN2CCCC2)ccc1OCCCN1CCN(c2cccc(Cl)c2Cl)CC1	82
CC(C)(C)c1ccc(CN2CCC(CNC(=O)c3cc(-c4cccc(Cl)c4)cs3)C2)cc1.O=C(O)C(F)(F)F (stereo not given)	100
CCOC(=O)c1ccc(-n2c(C)cc(C=C3SC(=Nc4ccccc4)N(C4CCCC4)C3=O)c2C)cc1	98
CCc1c(CCNCCCCCCNC(C)(C)Cc2ccc3c(c2CC)OCO3)ccc(OC)c1OC.Cl	100
Cl.O=c1cc(NCCCNCc2cc(Br)cs2)[nH]c2ccccc12	85
